G9a block: G9a (human) methyltransferase inhibition. hit rate 8.8% among 350,000. Q96KQ7. G9a H3K9 monomethylation, AlphaScreen, 2 h. Potency, µM (series often up to 102 µM), hits mostly inhibitors; further: nearly all actives have a fitted effect of over 75% in size
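Signal arises when biotinylated H3K9 peptide, once monomethylated, bridges streptavidin donor and antibody-captured acceptor beads. Enzyme at 20 nM was preincubated 15 min with test compounds; peptide 500 nM and SAM 20 uM then reacted for 2 h.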
BAZ2B block: inhibitors of human BAZ2B bromodomain; hit rate 4.4% among 360,000; AlphaScreen BAZ2B-H3K14Ac peptide displacement; Potency, µM (titrated, usually from 114 µM), usual class: inhibitors; further: nearly all actives have a fitted effect of over 60% in size
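In this displacement format the biotinylated H3(5-23) peptide acetylated at Lys14 serves as ligand at 50 nM, with BAZ2B at 50 nM in PBS pH 7.4 containing 0.01% Tween-20. Donor and acceptor beads are 10 ug/mL final.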
JMJD2A Tudor: JMJD2A Tudor domain (human) inhibition; AlphaScreen JMJD2A-Tudor / H3K4me3 peptide binding; Potency, µM (highest dose often 114 µM), most hits filed as inhibitors; hit rate 4.4% among 390,000; AID 504339; further: nearly all actives have a fitted effect of over 50% in size
Target sequence (O75164 whole entry, looked up, the tested form may be a part): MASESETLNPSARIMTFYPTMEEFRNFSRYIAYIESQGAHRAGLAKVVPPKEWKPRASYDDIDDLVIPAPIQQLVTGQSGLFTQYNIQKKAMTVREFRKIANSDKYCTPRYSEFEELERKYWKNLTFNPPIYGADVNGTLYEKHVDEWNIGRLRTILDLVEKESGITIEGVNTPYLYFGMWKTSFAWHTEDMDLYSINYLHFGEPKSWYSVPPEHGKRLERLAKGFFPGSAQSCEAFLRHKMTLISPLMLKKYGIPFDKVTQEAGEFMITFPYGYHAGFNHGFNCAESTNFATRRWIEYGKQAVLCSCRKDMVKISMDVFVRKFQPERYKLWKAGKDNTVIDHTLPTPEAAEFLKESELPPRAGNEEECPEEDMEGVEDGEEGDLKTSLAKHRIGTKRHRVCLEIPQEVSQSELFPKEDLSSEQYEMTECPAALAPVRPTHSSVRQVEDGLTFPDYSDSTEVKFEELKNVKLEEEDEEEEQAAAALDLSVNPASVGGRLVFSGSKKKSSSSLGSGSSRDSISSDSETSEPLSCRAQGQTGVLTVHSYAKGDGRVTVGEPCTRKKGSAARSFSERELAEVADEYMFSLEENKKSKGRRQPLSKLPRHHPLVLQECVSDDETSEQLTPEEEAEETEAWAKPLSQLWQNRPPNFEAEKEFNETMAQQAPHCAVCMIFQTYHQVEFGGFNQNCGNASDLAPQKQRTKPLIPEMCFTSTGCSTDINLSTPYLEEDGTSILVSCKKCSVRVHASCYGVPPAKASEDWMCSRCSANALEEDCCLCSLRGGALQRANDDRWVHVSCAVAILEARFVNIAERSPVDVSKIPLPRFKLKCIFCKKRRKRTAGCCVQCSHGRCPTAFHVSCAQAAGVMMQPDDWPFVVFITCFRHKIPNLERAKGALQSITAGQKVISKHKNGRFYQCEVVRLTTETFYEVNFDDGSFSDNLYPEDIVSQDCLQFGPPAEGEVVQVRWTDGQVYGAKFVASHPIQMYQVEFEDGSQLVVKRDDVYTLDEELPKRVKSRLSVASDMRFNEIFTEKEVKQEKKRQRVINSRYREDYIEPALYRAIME
GLS inhibitor: inhibitors of human glutaminase (GLS); hit rate 0.21% among 410,000; O94925; AID 624170; Potency, µM (top dose mostly 45.5 µM), hits mostly inhibitors; GLS enzymatic activity, qHTS titration
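hKGA in 45 mM KH2PO4 (pH 8.2), 0.02% Tween-20 with compound, then 1mM L-Glutamine (stock as added) plus glutamate oxidase/HRP/Amplex red coupling mix. Fluorescence read initially and after 30 min at RT; signal change reflects glutamate formation.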
HP1b chromo inh: inhibitors of HP1-beta chromodomain binding to methylated histone tails. AlphaScreen HP1-beta / biotin-H3K9me3 peptide binding. Potency, µM (doses to about 114 µM), most hits filed as inhibitors. hit rate 0.56% among 390,000. AID 540317; further: nearly all actives have a fitted effect of over 70% in size
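AlphaScreen: HP1-beta (50 nM) preformed 30 min with biotin-H3(1-18)K9me3 peptide (50 nM) in PBS pH 7.4, 0.01% Tween-20. Compound added for 30 min at RT, then streptavidin donor/nickel chelate acceptor beads (10 ug/mL) for 30 min.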
Large screens that a line does not name were inactive; ! = not active in a repeat. Shown are actives, neighbours in structure and some others; about 10% of the full set was active somewhere. The call rests on the fitted dose curve; in most records, active means well fitted curve in the direction sought with a large enough effect; inconclusive means small, poorly fitted or top-dose-only effect, or another doubt; inactive means no such curve, though single readings can be large; an effect the other way counts as inactive or inconclusive.

COc1ccc(-n2c(Cc3cccn3C)nnc2SCC(=O)Nc2ccc3c(c2)OCCO3)cc1	G9a block 50µM, BAZ2B block inconclusive
CC(C)CNC(=O)C1(C)CCCCCN1Cc1ccccc1-c1ccccc1 (stereo unspecified)	none (no result: G9a block, BAZ2B block, JMJD2A Tudor, HP1b chromo inh)
Cc1c(/C(O)=C2\C(=O)C(=O)N(CCCN(C)C)C2c2ccccc2)cnn1-c1ccccc1 (stereo unspecified)	none
COc1ccc(C(=O)NCCc2c[nH]c3ccccc23)cc1S(=O)(=O)N1CCCCC1C (stereo unspecified)	G9a block 2.82µM, JMJD2A Tudor inconclusive
O=C(O)c1cccc2[nH]c(C(F)(F)F)nc12	G9a block 40µM, BAZ2B block 56µM, JMJD2A Tudor 32µM
CCN(CCO)Cc1cn[nH]c1-c1ccc(C)c(C)c1	G9a block 3.55µM, BAZ2B block 56.2µM, JMJD2A Tudor 3.55µM, HP1b chromo inh inconclusive
O=C(N/N=C/c1ccccc1)c1ccc(CN2C(=O)c3cccc4cccc2c34)cc1	JMJD2A Tudor inconclusive
CCC1(c2ccc(F)cc2)NC(=O)N(CC(=O)N(C)C2CCS(=O)(=O)C2)C1=O (stereo unspecified)	none
CCCCOc1ccc(C(=O)NCCc2csc3nc(-c4ccccc4F)nn23)cc1	none
O=[N+]([O-])c1ccc(N2CCCC2)cc1N1CCCC1	BAZ2B block 25µM, JMJD2A Tudor 45µM, HP1b chromo inh 16µM
COc1ccc(/C=N/n2c(-c3cccs3)n[nH]c2=S)cc1	G9a block inconclusive, JMJD2A Tudor 44.7µM
CC1CCCN(CCCOc2ccccc2-c2ccccc2)C1 (stereo unspecified)	G9a block 11µM, BAZ2B block 40µM, JMJD2A Tudor 1.1µM, HP1b chromo inh inconclusive
O=C(Cn1c(=O)oc2cc(S(=O)(=O)N3CCCCCC3)ccc21)Nc1cccc(C(F)(F)F)c1	none
COC(=O)[C@@H](c1ccccc1Cl)N1CCc2sccc2C1	none (no result: BAZ2B block, JMJD2A Tudor, GLS inhibitor, HP1b chromo inh)
CC(C)c1ccc(C(N)=S)cc1	G9a block 50.1µM, BAZ2B block inconclusive
NNc1nc2c(Cl)c(Cl)ccc2s1	G9a block inconclusive, BAZ2B block 50µM, JMJD2A Tudor 10µM
Cc1ccc(SCCN2CCN(C)CC2)cc1	G9a block 50µM
COc1cccc(C(=O)Nc2nc(-c3nnn(-c4ccccc4C(F)(F)F)c3C)ns2)c1	none
COc1ccc(/C=C/C(=O)O)cc1Cl	none
O=C(CCn1cncn1)N1CCN(S(=O)(=O)c2ccc(Cl)cc2)CC1	none
COc1ccc(C2=Cc3ccccc3C(CC(=O)C3CC3)N2c2ccc(-c3cc(OC)c(OC)c(OC)c3)cc2)cc1 (stereo unspecified)	none (no result: G9a block, BAZ2B block, JMJD2A Tudor, HP1b chromo inh)
CCN(CC)S(=O)(=O)c1ccc(N2CCCCC2)c(NC(=O)c2ccncc2)c1	none
NC(N)=NC(=O)c1nc(Cl)c(N2CCCCCC2)nc1N	G9a block 50µM!, BAZ2B block inconclusive, JMJD2A Tudor inconclusive
O=C(COC(=O)/C=C/C(=O)OCC(=O)NC12CC3CC(CC(C3)C1)C2)NC12CC3CC(CC(C3)C1)C2	none
Cc1ccc(NC2=C(NC(=O)c3ccccc3)C(=O)c3ccccc3C2=O)cc1Cl	G9a block 2.2µM, BAZ2B block 14µM, JMJD2A Tudor 14µM, HP1b chromo inh 45µM
CCN(CC)CCN(C(=O)c1ccc2c(c1)OCCO2)c1nc2c(Cl)cccc2s1	G9a block 50.1µM, BAZ2B block inconclusive, JMJD2A Tudor inconclusive
Cc1snc(SCC(=O)c2ccc(Cl)cc2)c1C#N	G9a block 20µM
COc1ccc(-c2cn(-c3ccccc3)c3[n+]2CCS3)cc1	none
Cc1occc1-c1nnc(SCC(=O)N2CCCC(C)C2)o1 (stereo unspecified)	none
COCCCNCCCOc1ccc(C)cc1Br	G9a block inconclusive, BAZ2B block 50µM, JMJD2A Tudor 3.5µM
COC(=O)c1c(-c2ccccc2)oc2c1C(OCCO)CCC2 (stereo unspecified)	none (no result: G9a block, BAZ2B block, JMJD2A Tudor, HP1b chromo inh)
COc1nccnc1NS(=O)(=O)c1ccc(NS(=O)(=O)c2ccc(NC(C)=O)cc2)cc1	none
COc1ccc(OC)c(-c2nc(CN3CCCCC3c3cccnc3)c(C)o2)c1 (stereo unspecified)	none
Cc1ccc(NC(=S)N(C)N)cc1Cl	G9a block 31.6µM, BAZ2B block inconclusive
N#Cc1c(NC(=S)NC(=O)c2ccccc2)sc2c1CCCC2	G9a block 8.91µM, JMJD2A Tudor inconclusive
O=C(CN1CCN(Cc2ccc(F)cc2)C1=O)NCc1ccccc1	none
Nc1nnnn1/N=C/c1cc(Cl)cc(Cl)c1O	JMJD2A Tudor 39.8µM (no result: G9a block)
O=C(c1ccco1)N1CCN(C(=O)c2ccc(Cn3cc(Br)cn3)o2)CC1	G9a block 50µM
O=c1c2c3c(sc2nc(NCCO)n1CCc1ccccc1)CCCCC3	G9a block 56.2µM, BAZ2B block inconclusive, JMJD2A Tudor inconclusive, HP1b chromo inh inconclusive
O=C(O)CC/C(=N\Nc1ccc([N+](=O)[O-])cc1S(=O)(=O)N1CCOCC1)c1cccs1	G9a block 35µM, GLS inhibitor inconclusive
CCCN(CCc1cccs1)[C@H]1CCc2c(O)cccc2C1	none (no result: BAZ2B block, JMJD2A Tudor, HP1b chromo inh)
O=C(Nc1ccc(F)c(Cl)c1)Nc1c[nH]c(=O)[nH]c1=O	none
Cc1cc(C)c2c(CN3CCN(Cc4ccccc4)CC3)cc(=O)oc2c1C	G9a block 50.1µM, BAZ2B block inconclusive, JMJD2A Tudor inconclusive
COc1ccc(Cl)cc1NC(=O)CN1C(=O)C(C)(C)c2cc(S(=O)(=O)N3CCCCC3)ccc21	none
CCc1nnc(NC(=O)CSc2sc3c(O)cc(=O)[nH]c3c2C#N)s1	G9a block 10µM, BAZ2B block 20µM, JMJD2A Tudor 20µM, GLS inhibitor inconclusive, HP1b chromo inh 40µM
O=C1CCCc2cc3c(cc21)CC1(C3)Cc2cc3c(cc2C1)C(=O)CCC3	none
CCN1C(=O)/C(=C2/C=CC=CN2C)OC1=S	G9a block 45µM
O=C(c1ccco1)N1CCN(Cc2ccc(F)cc2)CC1	G9a block 11µM, BAZ2B block 79µM, JMJD2A Tudor 20µM, HP1b chromo inh inconclusive
CCC(C)n1c(-c2cccc(S(=O)(=O)N(CC)CC)c2)n[nH]c1=S (stereo unspecified)	G9a block 8.9µM, JMJD2A Tudor 10µM
Cc1ccc(S(=O)(=O)N2CCOCC2)cc1NC(=O)CNCC1CCCCC1	G9a block 10µM, JMJD2A Tudor 4µM (no result: BAZ2B block)
Cc1ccccc1Nc1c(-c2ccco2)nc2c(C)cccn12	G9a block 14.1µM, BAZ2B block 25.1µM, JMJD2A Tudor inconclusive, HP1b chromo inh inconclusive

Compound activity: PubChem BioAssay, National Center for Advancing Translational Sciences (NCATS)
